Assay results published in the supplement of paper PMC6897291.

Tests used:
[1] = tested on: U-2932; assay: growth inhibition by drug alone (1 - RLU/untreated control) (fraction); higher = stronger inhibition; details: 177Lu-lilotomab satetraxetan 0 ug/ml
In short: (§1)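 RIVA or U-2932 cells were left untreated or pretreated for 18 h with a radiolabelled anti-CD37 antibody conjugate (~600 MBq/mg) at 0.5 µg/ml for RIVA or 1 µg/ml for U-2932. The cells were then washed and seeded at 3,000 cells/well on plates pre-printed with the Selleck Cambridge Cancer Compound library, dosed at 10/100 nM for RIVA and 10/1,000 nM for U-2932. From day 3, RealTime-Glo luminescence was read daily after 1 h at 37°C. Growth inhibition was taken as one minus RLU over the mean of the untreated no-drug wells, of which there were 48 per plate.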

[2] = tested on: U-2932; assay: growth inhibition by drug plus 177Lu-lilotomab satetraxetan (1 - RLU/untreated control) (fraction); higher = stronger inhibition; details: 177Lu-lilotomab satetraxetan 1 ug/ml
In short: as §1

[3] = tested on: RIVA; assay: as above; details: 177Lu-lilotomab satetraxetan 0.5 ug/ml
In short: as §1

[4] = tested on: RIVA; assay: growth inhibition by drug alone (1 - RLU/untreated control) (fraction); higher = stronger inhibition; details: 177Lu-lilotomab satetraxetan 0 ug/ml
In short: as §1

SMILES	growth inhibition by drug alone ([1]; 10 nM, time (day): 3)	growth inhibition by drug alone ([1]; 10 nM, time (day): 4)	growth inhibition by drug alone ([1]; 10 nM, time (day): 5)	growth inhibition by drug alone ([1]; 10 nM, time (day): 6)	growth inhibition by drug alone ([1]; 1000 nM, time (day): 3)	growth inhibition by drug alone ([1]; 1000 nM, time (day): 4)	growth inhibition by drug alone ([1]; 1000 nM, time (day): 5)	growth inhibition by drug alone ([1]; 1000 nM, time (day): 6)	growth inhibition by drug plus 177Lu-lilotomab satetraxetan ([2]; 10 nM, time (day): 3)	growth inhibition by drug plus 177Lu-lilotomab satetraxetan ([2]; 10 nM, time (day): 4)	growth inhibition by drug plus 177Lu-lilotomab satetraxetan ([2]; 10 nM, time (day): 5)	growth inhibition by drug plus 177Lu-lilotomab satetraxetan ([2]; 10 nM, time (day): 6)	growth inhibition by drug plus 177Lu-lilotomab satetraxetan ([2]; 1000 nM, time (day): 3)	growth inhibition by drug plus 177Lu-lilotomab satetraxetan ([2]; 1000 nM, time (day): 4)	growth inhibition by drug plus 177Lu-lilotomab satetraxetan ([2]; 1000 nM, time (day): 5)	growth inhibition by drug plus 177Lu-lilotomab satetraxetan ([2]; 1000 nM, time (day): 6)	growth inhibition by drug plus 177Lu-lilotomab satetraxetan ([3]; 10 nM, time (day): 3)	growth inhibition by drug plus 177Lu-lilotomab satetraxetan ([3]; 10 nM, time (day): 4)	growth inhibition by drug plus 177Lu-lilotomab satetraxetan ([3]; 10 nM, time (day): 5)	growth inhibition by drug plus 177Lu-lilotomab satetraxetan ([3]; 10 nM, time (day): 6)	growth inhibition by drug plus 177Lu-lilotomab satetraxetan ([3]; 100 nM, time (day): 3)	growth inhibition by drug plus 177Lu-lilotomab satetraxetan ([3]; 100 nM, time (day): 4)	growth inhibition by drug plus 177Lu-lilotomab satetraxetan ([3]; 100 nM, time (day): 5)	growth inhibition by drug plus 177Lu-lilotomab satetraxetan ([3]; 100 nM, time (day): 6)	growth inhibition by drug alone ([4]; 10 nM, time (day): 3)	growth inhibition by drug alone ([4]; 10 nM, time (day): 4)	growth inhibition by drug alone ([4]; 10 nM, time (day): 5)	growth inhibition by drug alone ([4]; 10 nM, time (day): 6)	growth inhibition by drug alone ([4]; 100 nM, time (day): 3)	growth inhibition by drug alone ([4]; 100 nM, time (day): 4)	growth inhibition by drug alone ([4]; 100 nM, time (day): 5)	growth inhibition by drug alone ([4]; 100 nM, time (day): 6)
CC[C@]1(O)C[C@@H]2CN(CCc3c([nH]c4ccccc34)[C@@](C(=O)OC)(c3cc4c(cc3OC)N(C)[C@H]3[C@@](O)(C(=O)OC)[C@H](OC(C)=O)[C@]5(CC)C=CCN6CC[C@]43[C@@H]65)C2)C1 [Vinblastine]	0.125	0.0844	0.0429	0.00677	0.942	0.96	0.971	0.978	0.0509	0.085	0.136	0.198	0.96	0.973	0.981	0.984	0.383	0.503	0.523	0.53	0.574	0.643	0.659	0.668	–	–	–	–	–	–	–	–
O=C(NOC[C@H](O)CO)c1ccc(F)c(F)c1Nc1ccc(I)cc1F	0.189	0.198	0.0482	0.0357	0.152	0.19	0.102	0.0951	0.138	0.163	0.15	0.218	0.162	0.231	0.189	0.269	0.487	0.514	0.508	0.496	0.552	0.532	0.512	0.467	–	–	–	–	–	–	–	–
COc1ccc2c(c1)CCC1C2CCC2(C)C(NCCCCCCN3C(=O)C=CC3=O)CCC12 (stereo unspecified)	0.079	0.0406	0.0171	-0.0318	-0.0546	0.0273	-0.0312	-0.361	0.00613	0.0631	0.103	0.161	-0.0126	0.0436	0.0468	0.107	0.506	0.561	0.586	0.598	0.502	0.567	0.571	0.58	–	–	–	–	–	–	–	–
COC(=O)c1ccc2c(C(=Nc3ccc(N(C)C(=O)CN4CCN(C)CC4)cc3)c3ccccc3)c(O)[nH]c2c1 [BIBF1120 (Vargatef)]	-0.0536	-0.0365	-0.0213	0.0413	-0.121	-0.0853	-0.113	-0.173	-0.06	-0.0397	-0.00235	0.146	-0.172	-0.0703	-0.0418	-0.00489	0.292	0.437	0.461	0.479	0.251	0.362	0.366	0.375	-0.119	-0.148	-0.188	-0.27	-0.285	-0.322	-0.347	-0.414
CNC(=O)c1cc(Oc2ccc(NC(=O)Nc3ccc(Cl)c(C(F)(F)F)c3)cc2)ccn1 [Sorafenib (Nexavar)]	0.065	0.061	0.0056	-0.0896	0.0548	0.172	0.16	0.0821	-0.0368	-0.00107	-0.00478	0.0413	-0.000329	0.177	0.189	0.145	0.328	0.487	0.498	0.507	0.415	0.561	0.594	0.583	-0.0351	-0.0584	-0.0811	-0.269	-0.171	-0.0734	-0.0752	-0.125
COc1cc2ncnc(Nc3cccc(Br)c3)c2cc1OC	0.0352	0.0294	-0.0462	-0.213	-0.0358	-0.00581	-0.044	-0.226	-0.0269	-0.00153	0.00885	0.0642	-0.0997	0.0384	0.0191	0.0515	0.308	0.458	0.483	0.516	0.349	0.482	0.487	0.467	-0.0227	0.0203	-0.0662	-0.376	-0.0939	-0.0578	-0.0794	-0.167
CNC(=O)c1cc(Oc2ccc(NC(=O)Nc3cc(C(C)(C)C)nn3-c3ccc4ncccc4c3)c(F)c2)ccn1 [DCC-2036 (Rebastinib)]	0.0874	0.0635	0.096	-0.234	0.0869	0.114	0.104	0.0187	0.0343	0.0699	0.117	0.132	0.0878	0.127	0.208	0.293	0.44	0.57	0.586	0.613	0.486	0.607	0.626	0.633	-0.0575	0.00723	-0.0883	-0.395	-0.428	-0.203	-0.231	-0.405
CC(C)(C)c1[nH]cnc1/C=c1\[nH]c(=O)/c(=C/c2ccccc2)[nH]c1=O [NPI-2358 (Plinabulin)]	0.142	0.0848	0.0507	-0.0221	0.964	0.971	0.974	0.98	0.0693	0.123	0.165	0.213	0.968	0.975	0.98	0.984	0.505	0.546	0.548	0.574	0.955	0.967	0.972	0.976	0.00478	-0.0503	-0.112	-0.272	0.941	0.953	0.959	0.963
COc1cc2c(N3CCN(C(=O)Nc4ccc(OC(C)C)cc4)CC3)ncnc2cc1OCCCN1CCCCC1 [Tandutinib (MLN518)]	-0.0695	-0.0613	-0.013	0.108	-0.0914	-0.0805	-0.0691	-0.0707	-0.106	-0.0661	-0.0234	0.112	-0.163	-0.112	-0.0614	0.0615	0.419	0.516	0.54	0.542	0.365	0.403	0.407	0.387	-0.157	-0.175	-0.185	-0.222	-0.102	-0.12	-0.163	-0.231
CN1C(=O)C(Cc2c[nH]c3ccccc23)NC1=S (stereo unspecified) [Necrostatin-1]	0.00216	-0.00946	-0.022	-0.0551	-0.0606	-0.0746	-0.132	-0.0624	-0.059	-0.0156	0.00349	0.0946	-0.0506	0.00685	0.0586	0.224	0.451	0.501	0.519	0.523	0.368	0.476	0.476	0.476	-0.0747	-0.159	-0.218	-0.441	-0.34	-0.362	-0.408	-0.562
COc1cc(N2CCC(N3CCN(C)CC3)CC2)ccc1Nc1ncc(Cl)c(Nc2ccccc2S(=O)(=O)C(C)C)n1	0.0279	0.0267	-0.0689	-0.173	0.411	0.377	0.328	0.37	-0.0224	0.0234	0.0221	0.0517	0.226	0.3	0.325	0.525	0.354	0.492	0.509	0.521	0.198	0.273	0.278	0.268	-0.00616	-0.0284	-0.166	-0.627	-0.194	-0.141	-0.341	-0.647
CNC(=O)c1ccccc1Sc1ccc2c(/C=C/c3ccccn3)n[nH]c2c1 [Axitinib]	-0.00761	0.0176	0.0231	-0.0205	0.0126	0.0489	-0.0091	-0.0631	0.0328	0.0444	0.0505	0.163	-0.0364	0.0807	0.114	0.196	0.405	0.507	0.522	0.533	0.439	0.479	0.492	0.484	-0.0928	-0.118	-0.216	-0.609	-0.116	-0.0759	-0.117	-0.195
Nc1ccccc1NC(=O)c1ccc(CNc2nccc(-c3cccnc3)n2)cc1 [Mocetinostat (MGCD0103)]	0.00982	0.0102	0.0298	0.152	0.868	0.878	0.889	0.91	-0.0242	-0.00346	0.0145	0.11	0.876	0.893	0.907	0.934	0.466	0.553	0.579	0.576	0.681	0.692	0.705	0.7	-0.0534	-0.0971	-0.0989	-0.142	0.358	0.254	0.208	0.152
CCCCCOC(=O)Nc1nc(=O)n([C@@H]2O[C@H](C)[C@@H](O)[C@H]2O)cc1F [Capecitabine (Xeloda)]	-0.0672	-0.0894	-0.0926	-0.0992	-0.0819	-0.0438	-0.0714	0.0681	-0.101	-0.0507	0.0153	0.0328	-0.139	-0.0798	-0.0339	0.114	0.468	0.533	0.549	0.549	0.378	0.466	0.465	0.483	-0.345	-0.321	-0.354	-0.36	-0.381	-0.792	-0.367	-0.436
C=CC[C@@H]1/C=C(\C)C[C@H](C)C[C@H](OC)[C@H]2O[C@@](O)(C(=O)C(=O)N3CCCC[C@H]3C(=O)O[C@H](/C(C)=C/[C@@H]3CC[C@@H](O)[C@H](OC)C3)[C@H](C)[C@@H](O)CC1=O)[C@H](C)C[C@@H]2OC [FK-506 (Tacrolimus)]	0.267	0.364	0.442	0.532	0.227	0.39	0.449	0.553	0.323	0.406	0.478	0.594	0.206	0.367	0.459	0.574	0.801	0.806	0.834	0.875	0.87	0.859	0.89	0.913	0.737	0.636	0.618	0.602	0.867	0.796	0.777	0.783
